Here are results for 89 molecules from PubChem BioAssay AID2314 (National Center for Advancing Translational Sciences (NCATS), 2010).

The structures appear in SMILES notation. Out of some 300,000 compounds screened, about 37,000 (12%) were called active. This is one part of a sample in which actives are shown more often than they occur. Unmarked numbers belong to inactive results. Rule as the data show it: active = max response mostly above about 13% (no sharp cut-off); inactive = mostly below about 14%.

The experiment can be described thus: Cycloheximide Counterscreen for Small Molecule Inhibitors of Shiga Toxin. Also: read at 38.3 µM for the half of the compounds with a filed dose; 0% is about no effect. The settings on record: cell reporter, cycloheximide protein synthesis inhibition counterscreen; stronger effect = higher value.
As for `Cc1ccc(NC(=O)[C@H](Cc2ccccc2)NC(=O)C2CCNCC2)cc1`, the max response was -1.28%.

For the molecule `COC(=O)c1c(NC(=O)C2CC(C)=C(C)CC2C(=O)O)sc2c1CCCCC2` (centres undefined), the max response was -1.42%.

Consider `CCCNCc1cc(OCC)c(OCC(=O)Nc2ccccc2)cc1Br`, for which the max response was -0.891%. `CCOc1cc(-c2noc(CCCC(=O)NC3CCCCC3)n2)ccc1OC`: the max response is -3.29%. In the case of `Cc1ccc(C(=O)N/C(=C/c2ccc(-c3cccc([N+](=O)[O-])c3)o2)C(=O)NCCCN(C)C)cc1` it was -1.07%. In the case of `O=C(N/N=C/C=C/c1ccco1)c1cccs1` it was 46% (active); in that of `O=C(Cc1c[nH]c2ccccc12)OCCOC(=O)Cc1c[nH]c2ccccc12`, -4.53%.

For the molecule `CCCCn1nc(C(=O)OCC(=O)Nc2sccc2C(N)=O)c2ccccc2c1=O`, the max response was 11.3%. The value for `CCCCCC1CC(COc2ccccc2)OC1=O` (centres undefined) was -2.67%. The value for `OCCC1CN(Cc2cnc(-c3ccccc3)s2)CCN1CCc1ccccc1` (centres undefined) was -2.01%; that for `CCCc1cc(C(=O)Nc2ccc(Cl)cn2)cs1` was 30.5% (active); that for `COc1ccc(CCn2c(NN=C3CCCC3)nc3c2c(=O)[nH]c(=O)n3C)cc1` was 0.589%. The value for `O=C(CN(CC1CCCO1)C(=O)CNS(=O)(=O)c1ccc(Cl)cc1)NCc1ccccc1` (centres undefined) was -3.57%.

Take `O=C(Cc1c(F)cccc1Cl)Nc1ncc([N+](=O)[O-])s1`: the max response was 32.7% (active).

Turning to `COc1ccc(C(=O)Nc2nc(-c3ccc(OC)cc3)c(-c3ccc([N+](=O)[O-])cc3)s2)cc1`, the max response is 9.79%. With `COc1ccc(-c2cc(C(=O)NC(Cc3c[nH]c4ccccc34)C(=O)O)c(C)o2)cc1OC` (centres undefined), the max response is 32.9% (active). In the case of `Cc1ccc2c(c1)N(CC(=O)N(Cc1ccccn1)Cc1ccco1)C(=O)C(C(C)C)O2` (centres undefined) it was 8.51%; in that of `Cc1ccc(N/N=C2\COC(C)(C)CC2=O)cc1`, 73.1% (active); in that of `Cc1ccc(N=C2NC(=O)c3cccc([N+](=O)[O-])c32)cc1`, 37.1% (active). Regarding `O=C(COC(=O)/C(=C/c1cccs1)c1cccs1)NCc1ccccc1Cl`, the max response is -3.92%. In the case of `CCOc1ccccc1NC(=O)Cn1nnc(C(=O)NCc2cccs2)c1N` it was -7.84%; in that of `COc1ccc(C2/C=C\CN(C(=O)c3ccc(C)cc3)C(Cc3ccccc3)C(=O)N2Cc2ccc(F)cc2)cc1` (centres undefined), 2.85%; in that of `COc1ccc(C(=O)NC(=S)Nc2ccc(Cl)cn2)cc1OC`, -1.11%.

As to `CC(=O)c1ccc(NC(=O)CCNS(=O)(=O)c2cc(Br)cnc2N)cc1`, the max response is -6.69%.

For `O=C(O)CC(Cc1ccccc1)C(=O)Nc1ccc([N+](=O)[O-])cc1` (centres undefined), the max response is 11.6%. In the case of `O=C(CN1CCN(S(=O)(=O)c2ccc(Br)cc2)CC1)Nc1ccccc1C(=O)c1ccccc1` it was -0.92%. In the case of `CC(C)OCCCNC(=O)CN1C(=O)/C(=C/c2ccccc2F)Oc2ccccc21` it was -1.24%; in that of `Cc1cccc(C(=O)Nc2ccccc2-c2nnn(CC(=O)Nc3ccc4c(c3)OCCO4)n2)c1`, -4.9%.

Regarding `COc1ccc(CNc2cc(C)cc(C)c2)cc1OC`, the max response is -1.54%. Turning to `CC(=O)c1sc(N/N=C/c2ccc(C(C)C)cc2)nc1C`, the max response is 43% (active).

In the case of `Cc1nn(C)cc1/C=N/NC(=O)c1sc2ccccc2c1Cl`, the max response was 4.94%. The value for `O=C(Nc1cccc(Cl)c1)Nc1nnc(-c2ccccc2)o1` was -4.47%. The value for `COc1ccc(OCC(=O)N2CCN(C(=O)COc3ccccc3)CC2)cc1` was -5.08%; that for `COc1ccc(C)cc1NC(=O)C(Sc1ccccc1)c1ccccc1` (centres undefined) was -3.77%. Turning to `Cc1ccc(Nc2nc(-c3sc(NC(=O)c4ccccc4)nc3C)cs2)cc1`, the max response was 8.35%.

In the case of `Cc1ccc(C2C3=C(Nc4[nH]n(-c5ccccc5)c(=O)c42)c2ccccc2C3=O)cc1` (centres undefined), the max response is -3.8%. The value for `CN(C)c1ccc(C(=S)N2CCN(C(=S)Nc3ccc(Cl)cc3)CC2)cc1` was -2.08%. In the case of `COc1cc(OC)c(C(=O)Nc2ccc(N(C)C)cc2)cc1OC` it was 40.8% (active). With `O=C(c1noc2c1CCCC2)N1CCc2ccccc2C1`, the max response was 40.9% (active). In the case of `Cc1[nH]c2ccccc2c1/C=N/NC(=O)CNC(=O)c1ccc2c(c1)OCO2` it was -0.0106%; in that of `CN(CCN1CCOCC1)Cc1nc(-c2ccc3c(c2)OCO3)no1`, 8.52%. The value for `CC(C)NC(=O)N1CCN(c2ccncc2S(=O)(=O)N2CCCCC2)CC1` was 0.305%. `CCOC(=O)N1CCN(C(=O)c2cn(C)c3ccc(S(=O)(=O)N(CC)CC)cc3c2=O)CC1`: the max response was -2.19%. The value for `O=C(Nc1ccon1)c1cccc(Cl)c1` was 8.4%; that for `COc1cc(C(=O)OC(C)C(=O)NCC2CCCCC2)cc(NC(=O)c2ccco2)c1OC` (centres undefined) was -2.06%; that for `Cc1ccc(-c2noc(CSc3nnc(-c4ccncc4)n3-c3ccc(F)cc3)n2)cc1` was 0.685%. In the case of `N=c1c2c3c(sc2nc2n1CCCCC2)CCCC3` it was 15%.

For the molecule `Cc1cc(C)cc(NS(=O)(=O)Cc2ccccc2)c1`, the max response is 2.71%. The value for `CC(=O)c1cccc(NC(=O)C2COc3ccccc3O2)c1` (centres undefined) was 23.2% (active). In the case of `CCc1ccc(C(=O)CSc2nnc(C)c(=O)[nH]2)cc1` it was 1.57%; in that of `CC1CCN(S(=O)(=O)c2ccc3[nH]c(=O)ccc3c2)CC1`, 0.735%. The value for `N/C(=N\OC(=O)Nc1ccccc1)c1ccno1` was 24.5% (active); that for `CC(C)(C)c1ccc(/C=C/C(=O)NCCCn2ccnc2)cc1` was -3.02%.

Take `CC(C)OC(=O)CN1C(=O)c2ccccc2C1=O`: the max response is 0.757%. In the case of `CCCC(=O)Nc1c(O)c2ccccc2[nH]c1=O` it was -3.15%; in that of `Cc1ccc2c(c1)C1CN(C)CCC1N2S(=O)(=O)c1ccc(Oc2ccc([N+](=O)[O-])cc2)cc1` (centres undefined), -3.12%; in that of `Cc1cc(N)n2nc(-c3ccc(C(C)(C)C)cc3)cc2n1`, 46.8% (active).

As for `CC(C)c1nc2ccc(C(=O)O)cc2[nH]1`, the max response was 7.51%. In the case of `Cc1ccc(NC(=S)NC(NC(=O)Cc2cccc3ccccc23)C(Cl)(Cl)Cl)cc1` (centres undefined) it was -3%. The value for `COc1cccc(/C=C/C(=O)Nc2ccc3c(c2)OCCO3)c1` was 51.1% (active); that for `O=C1C2CCCN2C(=O)N1CCCCN1CCN(c2cccc(C(F)(F)F)c2)CC1` (centres undefined) was -0.302%; that for `CCOC(=O)c1sc(NC(=O)c2ccncc2)nc1C` was 0.888%. In the case of `CCC(=O)N1c2ccc(S(=O)(=O)CCC(=O)N3CCN(c4ccccc4)CC3)cc2CC1C` (centres undefined) it was -1.91%; in that of `COc1ccc(N2CCN(S(=O)(=O)c3cc(Br)cnc3N)CC2)cc1`, -1.92%.

On to `CC(=O)c1ccc(N2Cc3ccccc3C2)cc1`, for which the max response was 29.2% (active). In the case of `Cc1c(NC(=O)c2cc(-c3ccc(Br)cc3)on2)c(=O)n(-c2ccccc2)n1C` it was -1.9%; in that of `COc1cccc(CNC(=O)CCC2CCCN(C(=O)c3ccc(F)c(Cl)c3)C2)c1` (centres undefined), 0.816%. Turning to `COc1ccc(C(=O)/C=C/Nc2ccccn2)cc1`, the max response is 2.25%. In the case of `CCOC(=O)c1cc2c(=O)[nH]c(C(Cl)(Cl)Cl)nc2o1` it was 7.51%; in that of `O=C(N/N=C/c1c(O)n(C2CC2)c(=S)[nH]c1=O)c1ccccc1Cl`, 19.5% (active). Regarding `C=CCn1c(SCc2c(C(=O)OC)sc(N)c2C(=O)OC)nnc1-c1ccc(Cl)cc1`, the max response is -1.63%.

Take `CCCCn1c(N)c(N(CCC(C)C)C(=O)c2ccc([N+](=O)[O-])o2)c(=O)[nH]c1=O`: the max response is -1.97%. In the case of `Cc1ccc(C)c(NC(=O)c2ccc(OC(=O)c3ccco3)cc2)c1` it was 12.4%; in that of `CCN(CC)CCCNC(=S)N(CCO)Cc1cc2cc3c(cc2[nH]c1=O)OCO3`, -1.33%. In the case of `CCCCCc1ccc(-c2ccc(OCC)cc2)nc1`, the max response is 15.6% (active). In the case of `COc1cc2ccccc2cc1C(=O)Nc1ccc(NC(=O)c2cccs2)cc1` it was -2.59%; in that of `O=C(NCCc1ccccn1)c1cc(-c2ccc(Cl)cc2)nc2ccccc12`, -4.89%. The value for `COc1ccc2nc(NC(=O)NC3CCCCC3)sc2c1` was 47.7% (active).

For the molecule `Cc1cc(NC(=O)CCC(=O)N(Cc2ccccc2)C(C(=O)NC2CCCC2)c2ccc(C)o2)no1` (centres undefined), the max response was -2.01%. In the case of `COc1ccc2oc(=N)c(C(=O)Nc3ccc(Br)cc3)cc2c1` it was -2.54%; in that of `COC(=O)CCCC1=CC2=C(c3ccccc3)C(=O)C(C)(OC(=O)C3CCCC3)C(=O)C2=CN1c1ccc(OC)cc1` (centres undefined), -2.86%; in that of `CCN(CC)c1ccc(/C=N/Nc2nc(C)cc(C)n2)c(O)c1`, 22.2% (active). The value for `N/C(=N\OC(=O)Cc1ccccc1[N+](=O)[O-])c1ccc(Br)cc1` was 11.4%; that for `O=C(c1ccc(F)cc1)n1cc(C(=S)N2CCOCC2)c2ccccc21` was 7.24%; that for `c1ccc(C2CNCc3c2ccc2ccccc32)cc1` (centres undefined) was -1.66%.

Consider `Cc1ccc([N+](=O)[O-])cc1S(=O)(=O)N1CCCN(C)CC1`, for which the max response was -0.621%. As for `CCN(CC)/[N+]([O-])=N/Oc1cc(O/[N+]([O-])=N/N2CCCC2CO)c([N+](=O)[O-])cc1[N+](=O)[O-]` (centres undefined), the max response was -2.07%. As to `CCN(CC)C(=O)c1sc2nc(-c3ccccc3)ccc2c1N`, the max response was 63.5% (active). In the case of `O=C(Nc1ccc(Cl)cc1)/C(=C1\CCCN1)[N+](=O)[O-]` it was 5.78%.
